A selection: hits, their analogues and other compounds. The true share with any hit is near 2.8%.
HttQ103 aggreg: inhibitors of mutant huntingtin aggregate formation in PC12 cells. PC12 HttQ103-GFP aggregates, Acumen cytometry, 40 h. Potency, µM (top dose mostly 46.1 µM), without a hit: at the highest dose activity change, negative = inhibition, most hits filed as inhibitors. actives 1.1% (n = 220,000). AID 1688; further: on the % scale 0 is the no-effect control and ±100 the full control effect; nearly all actives have a fitted effect of over 60% in size
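Quantitative HTS on tebufenozide-induced (100 nM) PC12 cells stably expressing polyQ103 Huntingtin exon 1–GFP. Reduction of bright GFP aggregates, detected by laser scanning cytometry after lysis, identified actives across the titration.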
ATXN2 expr inh: inhibitors of ATXN2 expression | HEK-293 ATXN2-luciferase reporter, luminescence, 24 h | Potency, µM (series often up to 57 µM), for inactives: at the top dose activity change, negative = inhibition, usual class: inhibitors | actives 0.72% (n = 360,000) | AID 1745845; further: on the % scale 0 is the no-effect control and ±100 the full control effect; nearly all actives have a fitted effect of over 55% in size
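qHTS (up to 57 uM final) was run with 24 h compound exposure of reporter cells at 37 °C. Each well was multiplexed: SteadyGlo luminescence measured ATXN2-luciferase expression after a fluorogenic Gly-Phe-AFC viability readout (25 uM final).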
TGFb SMAD3 inh: TGF-b pathway inhibition | HepG2 CAGA-GFP TGF-b/SMAD3 reporter, GFP fluorescence, 18 h; TGF-beta stimulated, 500 pg/mL final | Potency, µM (top dose mostly 46.1 µM), without a hit: at the top dose activity, negative = inhibition, usual class: inhibitors | actives 1.2% (n = 410,000) | AID 588855; further: on the % scale 0 is the no-effect control and ±100 the full control effect; nearly all actives have a fitted effect of over 65% in size
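Inhibition of TGF-beta-driven CAGA-GFP reporter expression in HEPG2 cells is measured by cellular GFP fluorescence after 18 h stimulation with 500 pg/mL recombinant TGF-beta in 1% FBS medium at 37 degrees C.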
HTT ATP protect: protects HTT-Q103 PC12 cells, measured by ATP; PC12 HTT-Q103 induced, cytoprotection, ATP luminescence, 40 h; Potency, µM (doses to about 56.4 µM), for the others: cytoprotection (ATP increase), hits mostly activators; actives 0.14% (n = 230,000); further: % of control where 0% means no effect; nearly all actives have a fitted effect of over 45% in size
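PC12 cells stably carrying ecdysone-inducible Htt exon 1 (Q103)–GFP were induced with 100 nM tebufenozide (final) alongside library compounds in a dose series. Cytoprotection was scored as retained ATP by ATPlite luminescence.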
ATXN viability: reduces viability in counter-screen for ATXN expression inhibitors | S2 cells (HEK-293 line with an ATXN2-luciferase reporter) viability, CellTiter-Fluor protease fluorescence, 24 h | Potency, µM (titrated, usually from 56.7 µM), actives largely listed as cytotoxic | actives 0.49% (n = 400,000) | AID 651635; further: nearly all actives have a fitted effect of over 40% in size
HepG2 tox: kills HepG2 cells in TGF-b inhibitor counter-screen | AID 588856 | actives 0.76% (n = 410,000) | Potency, µM (doses to about 46.1 µM), without a hit: at the top dose activity change, negative = cytotoxicity, usual class: cytotoxic | HepG2 CAGA-GFP viability, ATP luminescence, 18 h
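HepG2 CAGA-GFP cells (1000/well, DMEM with 1% FBS) received compound, then TGF-beta at 500 pg/mL final, and were incubated 18 hours at 37 degrees C. Viability was read by CellTiter-Glo luminescence. Media-only wells were set as complete cell-killing and DMSO as no toxicity.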
Starred values were filed as active, the others as inactive; i = inactive; ? = inconclusive; nt = not tested or not shown; ! = repeats disagree; [ ] = dose if it differs, or a comment. The call rests on the fitted dose curve; in most records, active means well fitted curve in the direction sought with a large enough effect; inconclusive means small, poorly fitted or top-dose-only effect, or another doubt; inactive means no such curve, though single readings can be large; an effect the other way counts as inactive or inconclusive. Potency means the concentration at half of the fitted maximal effect.

SMILES	HttQ103 aggreg	ATXN2 expr inh	TGFb SMAD3 inh	HTT ATP protect	ATXN viability	HepG2 tox
COC(=O)C/C=C\[C@@H](C)[C@@H](/C=N\OC[C@@H](C)[C@H](OCc1ccccc1)C(C)C)OC	nt	nt	nt	4%[10 µM]	nt	nt
CCOC(=O)c1c(-c2ccc(C)cc2)csc1NC(=O)c1ccc(N2C(=O)CCC2=O)cc1	-1%	-5%	-3%	15%[10 µM]	i	-12%
COC(=O)N1CC=CC1(C)C(=O)NCC1CC1 (stereo not drawn)	nt	nt	nt	13µM*	nt	nt
Cc1ccc(-n2cc(CNC(C)c3cnn(C)c3C)c(-c3ccc(F)cc3)n2)cc1 (stereo not drawn)	8%[9.22 µM]	nt	13µM*	-4%[10 µM]	?	-73%
CC1(C(=O)O)NCCc2cc(O)c(O)cc21 (stereo not drawn)	nt	nt	nt	-18%	nt	nt
Cc1cc(-c2ccnc(-n3ncc(C(=O)N(C)CC(O)c4ccccc4)c3C)n2)c(C)s1 (stereo not drawn)	nt	nt	nt	nt	i	nt
Cc1nn(-c2ccccc2)c(Cl)c1/C=C/C(=O)c1ccccc1	10%	27%	?	-13%	i	11µM*
O=C(COC(=O)/C(=C/c1cccs1)c1cccs1)NC(c1ccccc1)c1ccccc1	11%	17%	13µM*	nt	i	-31%
CSc1ncnc2c1ncn2CCCNC1CCN(Cc2ccccc2)CC1	nt	-26%	4%	nt	i	-2%
Cc1ccccc1CNC(=O)c1ccccc1C(=O)O	0.0089µM*	5%	-11%	nt	i	6%
Cc1cc(C)nc(-n2ncc(C#N)c2N)n1	6%[9.22 µM]	8%	15%	21%[10 µM]	i	4%
CSc1ncccc1C(=O)N1CCCC(C(=O)c2ccc3ccccc3c2)C1 (stereo not drawn)	34%[9.22 µM]	-7%	10%	35%[10 µM]	i	2%
CC(CC(C#N)(c1ccccc1)C(C)C)N(C)C (stereo not drawn)	nt	-6%	nt	nt	i	nt
CCc1ccc(C(=O)c2cncc(Br)c2)cc1	20µM*	21%	-1%	5%	i	-5%
O=C1CC2(CCCC2)CC(=O)N1CCCCNCC1COc2ccccc2O1 (stereo not drawn)	nt	nt	nt	-72%	nt	nt
O=C(CCl)c1ccc2[nH]c(=O)oc2c1	3%[9.22 µM]	nt	?	25%[10 µM]	i	10µM*
O=C(CSc1c2c(nc3ccc(Cl)cc13)CCCC2)N1CCCCC1	nt	nt	?	nt	nt	-54%
CN1CCN(c2cc3c(c4c2[nH]c2ccccc24)C(=O)CC(C)(C)C3)CC1	?	?	?	-155%	?	11µM*
COC1(OC)C=CC(=O)C=C1NC(=O)c1ccccc1OC(C)=O	nt	18µM*	11µM*	nt	14µM*	-4%
C[C@@H]1CC=CC=CC=CC=C[C@@H](O[C@@H]2O[C@H](C)[C@@H](O)[C@H](N)[C@H]2O)C[C@@H]2O[C@](O)(C[C@@H](O)C[C@@H]3O[C@@H]3C=CC(=O)O1)C[C@H](O)[C@@H]2C(=O)O	nt	13%	nt	nt	nt	nt
CS(=O)(=O)c1ccc(C(=O)OCC(=O)N2CC(=O)Nc3ccccc32)cc1[N+](=O)[O-]	nt	nt	0%	nt	nt	2%
CCCCn1c(CN2CCN(c3cccc(Cl)c3)CC2)nc2c1c(=O)n(C)c(=O)n2C	-14%	?	-6%	-5%[0.074 µM]	i	2%
CCN1C(=O)c2ccccc2Sc2ccc(NC(=O)Nc3cc(C)cc(C)c3)cc21	nt	nt	6.3µM*	nt	nt	-30%
CCn1nc(C)c(C(=O)Nc2cc(Oc3cc(C)cc(C)c3)cc([N+](=O)[O-])c2)c1C	?	-25%	14µM*	-61%	i	-46%
O=C1/C(=C/c2cccnc2)CC/C1=C\c1cccnc1	32%	?	7%	14%	?	-13%
SMILES	HttQ103 aggreg	ATXN2 expr inh	TGFb SMAD3 inh	HTT ATP protect	ATXN viability	HepG2 tox
Cc1cc(Nc2cccc(Cl)c2)nc2ccc(NC(=O)c3cccnc3)cc12	nt	?	16µM*	nt	i	13µM*
CN1CCN(c2ccc(-c3ccc4ccccc4n3)cc2)CC1	10%	0.38µM*	0%	-181%	nt	-34%
Cc1ccc(Nc2c(-c3ccccn3)nc3cc(C)ccn23)cc1	7.9µM*	3.5µM*	?	-116%	?	-38%
O=C(N/N=C/c1c(O)n(-c2ccccc2Cl)c(=O)c2ccccc12)C1COc2ccccc2O1 (stereo not drawn)	13µM*	?	-2%	4%[10 µM]	i	-46%
CCN1CCN(Cc2ccc(NC(=O)c3cc(NC(=O)c4ccc5n[nH]nc5c4)cc(OC)c3)cc2C(F)(F)F)CC1	18%[9.22 µM]	9%	?	17%[10 µM]	i	3%
Cc1ccc2cc(C3C(C#N)=C(N)Oc4c3ccc3cccnc43)c(=O)[nH]c2c1 (stereo not drawn)	2.5µM*	?	?	-58%	i	-4%
Cc1ccccc1N=C(NOCc1ccc(Cl)cc1Cl)c1nonc1N	?	?	13%	-10%[10 µM]	?	-1%
O=C1CC(c2ccccc2F)c2cc3c(cc2N1)CCC3 (stereo not drawn)	-13%	8%	?	-77%	i	-17%
COc1ccccc1CNS(=O)(=O)c1ccc2[nH]c3c(c2c1)CCCCC3	nt	0%	11µM*	nt	?	-57%
CCN(CC)c1ccc2c(C)c(Cl)c(=O)oc2c1	?	18%	-7%	?	nt	-5%
O=C(CSc1nc(-c2ccc(F)cc2)[nH]c1-c1ccc(F)cc1)Nc1ccc2c(c1)OCCO2	nt	?	7.9µM*	nt	nt	-57%
c1ccc(CNc2nc(NCc3ccccc3)c3ccccc3n2)cc1	7%[9.22 µM]	?	?	-23%[10 µM]	nt	-112%
CC(=O)Nc1cccc(C(=O)/C=C/c2ccc(/C=C/C(=O)c3cccc(NC(C)=O)c3)cc2)c1	21%	nt	nt	20%[10 µM]	nt	nt
COc1ccc(OC)c(-c2nnc3n2N=C(c2ccc(OC)c(OC4CCOC4)c2)CS3)c1 (stereo not drawn)	nt	-12%	?	nt	?	0%
C[N+](C)(CCCCCI)c1ccc(/C=C/c2nc3ccccc3s2)cc1	nt	nt	8.9µM*	nt	nt	-40%
O=C(CCc1ccccc1)NC(c1cccs1)c1cc(Cl)c2cccnc2c1O (stereo not drawn)	-13%[9.22 µM]	13µM*	?	-59%[10 µM]	nt	-1%
Cc1cccc(CS(=O)(=O)c2ncc(Cl)c(C(=O)Nc3nnc(C(C)C)s3)n2)c1	nt	-35%	11µM*	nt	28µM*	11µM*!
NNC(=O)c1ccc(OCC2CC(c3ccc(Cl)cc3)=NO2)cc1 (stereo not drawn)	12%[9.22 µM]	-33%	?	-19%[10 µM]	i	13µM*
Cc1cccc(C=NNc2cc(N3CCOCC3)nc(OCCc3ccccn3)n2)c1	nt	0.97µM*	nt	nt	nt	nt

Compound activity deposited in PubChem by National Center for Advancing Translational Sciences (NCATS).
